Rows were chosen to be rich in hits. Some 4.1% of all compounds tested hit in one or more screens of this group.
ALR H2O2 inh: inhibitors of human ALR sulfhydryl oxidase, primary screen, biochemical, H2O2 detection, HRP-luminol luminescence, single point | FAD-linked sulfhydryl oxidase ALR (Homo sapiens), P55789 | inhibition, % (test concentration not listed) | purified ALR, DTT oxidation | actives 3.8% (n = 290,000);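 active means mean replicate inhibition above about 79%, with every replicate also reaching it, limit read from the data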
Target sequence (P55789 whole entry, looked up): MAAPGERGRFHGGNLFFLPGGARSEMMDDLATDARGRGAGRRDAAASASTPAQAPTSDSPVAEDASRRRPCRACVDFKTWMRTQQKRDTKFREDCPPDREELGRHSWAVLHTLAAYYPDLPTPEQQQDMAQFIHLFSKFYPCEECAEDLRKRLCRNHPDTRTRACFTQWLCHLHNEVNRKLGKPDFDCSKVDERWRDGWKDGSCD
F508del corr: F508del CFTR correction, initial screen, CFBE line, single point; CFBE cells, YFP halide quenching; stimulated with forskolin plus potentiator P3; % fluorescence drop versus neutral controls; activity (quench increase), % at 7.58 µM; actives 0.36% (n = 350,000); AID 720511, 2013;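 active means mean added fluorescence quench of at least 8% versus neutral control, with both replicates also reaching 8%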;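 further: cells transiently co-express mutant CFTR-F508del with the halide-sensitive YFP; corrector assay measuring rescue of mutant channel to the surface after 24 h compound exposure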
CASP6 VEID inh: human caspase-6 inhibitors, primary screen, biochemical, VEID-R110 fluorescence, single point, set 2. P55212. actives 0.53% (n = 350,000). inhibition, % at 12.5 µM. purified caspase-6, Z-VEID-R110 cleavage fluorescence;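 active means mean inhibition across replicates at least about 35%, with every replicate also reaching that limit, limit read from the data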;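 further: 0% = median of neutral control wells and 100% = no fluorescence left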
Target sequence (P55212 24-179 limits assumed): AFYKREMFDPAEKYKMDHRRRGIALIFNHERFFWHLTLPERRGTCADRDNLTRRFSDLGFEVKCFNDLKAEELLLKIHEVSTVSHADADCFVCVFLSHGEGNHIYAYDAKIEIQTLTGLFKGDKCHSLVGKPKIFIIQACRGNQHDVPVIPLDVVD
Target sequence (P55212 194-293 limits assumed): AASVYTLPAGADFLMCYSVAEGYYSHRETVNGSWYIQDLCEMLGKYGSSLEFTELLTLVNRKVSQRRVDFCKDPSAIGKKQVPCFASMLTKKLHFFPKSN
PglD inh: C. jejuni PglD acetyltransferase inhibitors, primary screen, biochemical, DTNB colorimetric, single point; actives 0.098% (n = 360,000); UDP-N-acetylbacillosamine N-acetyltransferase PglD (Campylobacter jejuni); AID 602405, 2012; inhibition, % at 12.5 µM; purified PglD enzyme, DTNB colorimetric CoA detection; in the data active means inhibition above about 16%, passing the limit was not always enough
Env fusion inh: inhibitors of HIV-1 Env-driven cell-cell fusion, primary screen, HeLa-JRFL effector, CEM21 target cells, luciferase; inhibition, % at 12.3 µM; actives 1.1% (n = 360,000); AID 651610, 2012;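 active means mean replicate inhibition score of at least 50 and every replicate individually at or above 50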;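 further: 0% = plate neutral controls and 100% = maraviroc near 300 nM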
NSD2 inh: NSD2 histone methyltransferase inhibitors, primary screen, biochemical, AlphaScreen, single concentration, set 2. NSD2 peptide methylation, 120 min. inhibition, % at 12.5 µM. actives 0.54% (n = 310,000); in the data active means inhibition above about 50%
Active calls of the source: *; · = not tested or not shown; [ ] = dose if it differs, or a comment.

SMILES | ALR H2O2 inh | F508del corr | CASP6 VEID inh | PglD inh | Env fusion inh | NSD2 inh
Cc1ccc(S(=O)(=O)N[C@@H]2CC[C@@H](CC(=O)N3CCN(c4ccccc4)CC3)O[C@@H]2CO)cc1 | · | 0 | -2 | 0 | -29[16.7 µM] | ·
CC(C)Cc1nc(N2CCN(C(=O)c3ccccc3)CC2)c(C#N)c2c1CCC2 | -5 | · | · | 2 | 13 | -4
O=C(CSc1nc2ccccc2s1)Nc1nccs1 | -9 | · | · | -2 | -69 | 1
COc1ccc(-c2cnc3c(NC=O)cc(-c4ccc(F)cc4)cn23)cc1OC | · | 1 | 0 | 3 | -75 | -1
COc1ccc(C#Cc2ccc([C@@H]3[C@H]4CN(C(=O)c5ccncc5)CCCCN4[C@H]3CO)cc2)cc1 | · | 4 | -3 | -6 | · | ·
CO[C@H]1CN(C)C(=O)c2ccc(NS(=O)(=O)c3ccc(Cl)cc3)cc2OC[C@@H](C)N(C)C[C@@H]1C | · | -2 | -3 | -2 | -5[16.7 µM] | ·
CO[C@H]1CN(C)C(=O)c2ccc(NC(=O)Nc3ccccc3F)cc2OC[C@H](C)NC[C@H]1C | · | -1 | 2 | -3 | 8[16.7 µM] | ·
CCN(CC)S(=O)(=O)c1ccc(C(=O)Nc2nnc(CSC)o2)cc1 | 91* | · | 0 | · | 5 | -2
CCn1c(CC(=O)Nc2ccccc2OC)nnc1SCC(=O)Nc1ccccc1F | 93* | 0 | 0 | 6 | 11 | -4
COc1ccc(C(=O)/C=C/c2ccsc2)cc1CSCC(=O)O | 99* | 0 | 11 | -3 | -12 | 18
CCS(=O)(=O)NC(C)C(c1cccs1)N1CCN(c2ccc(OC)cc2)CC1 (configuration not stated) | 99* | -7 | 2 | 0 | -5 | ·
CCC(=O)Nc1nc(C)c(-c2csc(Nc3cccc(C(=O)O)c3)n2)s1 | 88* | -1 | 3 | · | -8 | 8
CN(C)CCCNC(=O)C[C@H]1CC[C@@H]2[C@H](COc3ccc(NC(=O)C4CCC4)cc3C(=O)N2C)O1 | · | 3 | -3 | -1 | · | ·
CCCCC(c1nnnn1CC1CCCO1)N1CCN(Cc2ccccc2)CC1 (configuration not stated) | 1 | · | · | 1 | -72 | 5
O=C(NNc1cccc(Cl)c1)c1cccnc1Cl | 98* | 0 | 1 | · | -1 | -3
O=C(NC1CCCCC1)C(c1cccnc1)N(C(=O)CCl)c1ccc(F)cc1 (configuration not stated) | -5 | 1 | -1 | -8 | · | 13
COc1cccc(CNc2nc3cc(-c4ccc(OC)c(OC)c4)sc3c(=O)n2C)c1 | · | 1 | 6 | -4 | 60* | -1
Fc1ccc2c(-c3cccc(C(F)(F)F)c3)c(-c3ccccc3)ncc2c1 | -8 | -1 | -4 | -2 | 69* | ·
CN(CCNC(=O)C1(O)c2ccccc2NC(=O)N1c1ccccc1)Cc1ccccc1 (configuration not stated) | -5 | · | · | 11 | -91 | -7
Nc1ccc2sc(N)nc2c1 | 91* | 3 | 2 | 1 | -11 | ·
COc1cc(C(=O)Nc2ccc(N(C)C)cc2)c([N+](=O)[O-])cc1OC | 89* | · | 0 | -8 | 14 | 7
COc1ccc(N2CCN(Cc3nc4c(c(=O)n(C)c(=O)n4C)n3C(C)C(C)=O)CC2)cc1 (configuration not stated) | 89* | · | · | 3 | -104 | 0
COc1ccc(/C=C/C(=O)NC(=S)NNC(=O)Cc2cccs2)cc1 | -15 | · | · | · | · | -3
Cc1cc(-c2n[nH]c(=S)n2Cc2ccco2)nn1C | 6 | · | 0 | 4 | -4 | -2
Cc1ccc(CNc2ncc(-c3ccccc3)n2C)o1 | 98* | -1 | -4 | · | 5 | 8
SMILES | ALR H2O2 inh | F508del corr | CASP6 VEID inh | PglD inh | Env fusion inh | NSD2 inh
CCN1CCc2nc(SCC(=O)Nc3ccc(OC)cc3)c(C#N)cc2C1 | 99* | · | · | 4 | -11 | 0
CCOc1cc(N2CCOCC2)c(OCC)cc1NC(=O)COC(=O)COc1cc(C)cc(C)c1 | -12 | 0 | 2 | 3 | -10 | -4
Fc1ccc(-n2c(CN3CCCCC3)n[nH]c2=S)cc1 | 87* | 1 | 1 | · | 15 | 0
CC1(Cc2ccc(OC(F)(F)F)cc2)C(=O)Nc2ccc(S(=O)(=O)NC3CCCCC3)cc21 (configuration not stated) | · | -2 | -1 | -2 | 9 | -2
Cc1ccc(S(=O)(=O)N2CCCCC2)cc1C(=O)Nc1ccc(S(=O)(=O)Nc2ncccn2)cc1 | -15 | -4 | 51* | -5 | -2 | ·
C[C@@H]1CCCCO[C@H](CN(C)CC2CCCCC2)[C@H](C)CN([C@H](C)CO)C(=O)c2cc(NS(=O)(=O)c3ccccc3)ccc2O1 | · | 6 | 1 | 2 | 11[16.7 µM] | ·
Cc1cc(Cc2ccc(N)c(C)c2)ccc1N | 81* | 1 | -1 | 0 | 0 | -1
COc1ccc(-c2oc3ncnc(NCCCN(C)C)c3c2-c2ccc(OC)cc2)cc1 | -10 | 0 | -2 | -8 | 15 | 7
CO[C@@H]1CN(C)C(=O)c2ccc(NC(=O)Nc3c(C)noc3C)cc2OC[C@H](C)N(C)C[C@@H]1C | · | 1 | 17 | 3 | -6[16.7 µM] | ·
CC(C)OCCCNC(=O)CN1C(=O)COc2ccc(S(=O)(=O)N3CCCCCC3)cc21 | · | -1 | 37* | 2 | 9 | ·
CO[C@H]1CN(C)C(=O)c2cc(NC(=O)Nc3c(C)noc3C)ccc2OC[C@H](C)N(C)C[C@@H]1C | · | -6 | 4 | 0 | -18[16.7 µM] | ·
C[C@@H]1CN([C@@H](C)CO)C(=O)Cc2cc(NC(=O)C3CCCCC3)ccc2O[C@H]1CN(C)Cc1ccc(C(=O)Nc2ccccc2N)cc1 | · | -1 | 1 | 9 | -19[16.7 µM] | ·
Cc1[nH]nc(Nc2ccc(O)cc2)c1[N+](=O)[O-] | 99* | 2 | 1 | · | -15 | 4
COc1ccc(-c2nc(CS(=O)CC(=O)NC3CCCCC3C)c(C)o2)cc1OC (configuration not stated) | 99* | 2 | 1 | -2 | -4 | 6
COc1cccc(CNC(=O)C[C@@H]2CC[C@@H](NC(=O)C3CC3)[C@@H](CO)O2)c1 | · | 1 | 3 | 2 | -3[16.7 µM] | ·
COC(=O)NCC(c1ccc2c(c1)OCO2)N1CCN(c2ccc(OC)cc2)CC1 (configuration not stated) | 91* | 0 | -3 | -3 | -15 | 21
O=c1cc(-c2ccccc2)oc2cc(O)c(O)c(O)c12 | · | -5 | 44* | 1 | · | ·
O=C(CSCc1ccco1)c1cccs1 | 99* | · | · | · | · | 5
CC[C@@H]1CC=C[C@H]2[C@H]1C(=O)N(Cc1ccccc1)[C@H]2c1ccoc1 | · | · | · | 0 | · | ·

Source: PubChem BioAssay
